Most compounds without a hit are left out; they make up all but 18% or so of the library.
IL1B secr inh: inflammasome signaling inhibition, IL-1 beta readout | THP-1 LPS/ATP IL-1B secretion, AlphaLISA, 16 h; hits give low values | activity change, % at 57.5 µM | hit rate 4.7% among 360,000 | AID 743279; in the data active = activity change below about -50%; inconclusive = mostly about -30% to -49%
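THP-1 cells pretreated 1 hr with compounds (up to 57.5 uM final), then stimulated with LPS (250 ng/mL final) plus ATP (1.25 mM final); secreted IL-1B measured by AlphaLISA after 16 hr, decreased signal indicating inhibition.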
DT40 TDP1 CPT: growth inhibition of DT40 Tdp1-/-;hTDP1 cells with camptothecin (screen for TDP1 inhibitors); chicken DT40 Tdp1-/-;hTDP1 cells + 20 nM CPT, ATP luminescence, 48 h; Potency, µM (series often up to 46.2 µM), most hits filed as inhibitors; hit rate 12% among 420,000; note: nearly all actives have a fitted effect of over 55% in size
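Chicken DT40 Tdp1-/- cells complemented with human TDP1, 400 cells/well, exposed to compounds plus 20 nM camptothecin for at least 48 h at 37 C; viability read as ATP content by CellTiter-Glo luminescence.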
LDHA inh: LDHA (human) enzyme inhibition | AID 1347041 | activity change, % (values are at about 110 or 230 µM) | purified LDHA, NADH/diaphorase-resazurin fluorescence; hits give low values | hit rate 0.15% among 480,000; in the data active = activity change below about -30%; inconclusive = mostly about -25% to -30%
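Resorufin fluorescence (ex540/em590), read at 0 and 20 min after diaphorase/resazurin addition, reports the NADH left after a 5 min room-temperature reaction of 2 nM human LDH5 with 0.06 mM NADH and 0.2 mM pyruvate.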
RORgamma inh: ROR gamma (mouse) transcription inhibition. P51450. Drosophila S2 Gal4-RORgamma UAS-luciferase reporter, 20 h. Potency, µM (titrated, usually from 53.6 µM), most hits filed as inhibitors. hit rate 5.4% among 310,000. AID 2551; note: nearly all actives have a fitted effect of over 60% in size
Target sequence (P51450 whole entry, looked up, the tested form may be a part): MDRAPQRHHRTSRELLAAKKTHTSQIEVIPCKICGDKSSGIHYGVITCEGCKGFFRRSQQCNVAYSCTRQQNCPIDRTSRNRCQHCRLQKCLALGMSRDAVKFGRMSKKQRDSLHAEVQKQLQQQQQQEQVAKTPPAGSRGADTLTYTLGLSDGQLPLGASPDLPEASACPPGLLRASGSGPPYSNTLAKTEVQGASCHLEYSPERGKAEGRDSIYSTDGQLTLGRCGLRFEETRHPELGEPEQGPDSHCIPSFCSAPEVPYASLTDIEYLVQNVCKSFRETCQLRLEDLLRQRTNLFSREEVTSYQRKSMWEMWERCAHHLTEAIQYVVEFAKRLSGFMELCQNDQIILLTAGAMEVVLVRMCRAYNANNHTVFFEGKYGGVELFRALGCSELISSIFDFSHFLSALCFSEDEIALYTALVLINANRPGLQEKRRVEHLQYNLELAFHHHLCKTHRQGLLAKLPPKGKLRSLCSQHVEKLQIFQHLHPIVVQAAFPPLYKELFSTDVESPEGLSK
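Read-out: Photinus luciferase luminescence; inhibitors lower reporter signal. Insect Schneider cells with Gal4-ROR gamma fusion under metallothionein promoter, UAS reporter; 700 uM final copper sulfate induction, 20 hr, ambient temperature.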
TDP1 cell noCPT: qHTS for Inhibitors of human tyrosyl-DNA phosphodiesterase 1 (TDP1): qHTS in cells in absence of CPT | AID 686978, 2013 | hit rate 15% among 420,000 | DT40 Tdp1-/- hTDP1 cells, no CPT, ATP luminescence, 48 h | Potency, µM (doses to about 46.2 µM), most hits filed as inhibitors; note: nearly all actives have a fitted effect of over 55% in size
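Growth kinetics read by CellTiter-Glo luminescence after ≥48 hr at 37 °C. Cells: DT40 Tdp1-/- stably carrying human TDP1, 400 per well, compound exposure in the absence of CPT (DMSO vehicle).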
VP16 counter: Gal4-VP16 reporter inhibition counter-screen. hit rate 3.5% among 310,000. Drosophila S2 Gal4-VP16 UAS-luciferase, luminescence, 20 h. Potency, µM (highest dose often 53.6 µM), actives largely listed as inhibitors;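 note: Gal4-VP16 expression switched on by copper sulfate through the metallothionein promoter; nearly all actives have a fitted effect of over 50% in size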
Large screens that a line does not name were inactive. Unless noted, calls come from the whole dose curve; as a rule, active = well fitted curve in the direction sought with a large enough effect; inconclusive = small, poorly fitted or top-dose-only effect, or another doubt; inactive = no such curve, though single readings can be large; an effect the other way counts as inactive or inconclusive.

COc1ccc(C(=O)C(C#N)C(=O)c2ccc(C)c(OC)c2)cc1 (stereo not given)	none (no result: IL1B secr inh, DT40 TDP1 CPT, RORgamma inh, TDP1 cell noCPT, VP16 counter)
CCCc1ccc(-c2ccc(/C=C/C(=O)O)cc2)nc1	RORgamma inh 0.16µM, VP16 counter inconclusive
CC[C@@H](C)[C@H](NC(=O)OCc1ccccc1)c1nnc([C@@H](NC(=O)OCc2ccccc2)[C@@H](C)CC)o1	DT40 TDP1 CPT inconclusive, TDP1 cell noCPT inconclusive
Cc1cccc(C(=O)Nc2ccccc2C(=O)OCc2c(C)noc2C)c1	IL1B secr inh -57, TDP1 cell noCPT inconclusive
COc1ccc2[nH]c(N=Nc3ccccc3C)c(O)c2c1	DT40 TDP1 CPT inconclusive, RORgamma inh inconclusive, TDP1 cell noCPT inconclusive
CC(C)Cn1nnnc1S(=O)(=O)Cc1cccc(C#N)c1	none (no result: IL1B secr inh, DT40 TDP1 CPT, LDHA inh, TDP1 cell noCPT)
COc1cc(C2C(C#N)=C(C)NC3=C2C(=O)CC(C)(C)C3)cc(OC)c1O (stereo not given)	none
Cc1ccc(-c2nc(C#N)c(N3CCN(c4ccccc4)CC3)o2)cc1	none (no result: IL1B secr inh, DT40 TDP1 CPT, RORgamma inh, TDP1 cell noCPT, VP16 counter)
CC(O)(c1ccc(F)c(F)c1)c1nc(/C=C/c2ccc(C(F)(F)F)cc2)cs1 (stereo not given)	DT40 TDP1 CPT inconclusive, TDP1 cell noCPT inconclusive (no result: RORgamma inh, VP16 counter)
Cc1c(C(=O)N/N=C/c2ccc(O)c(Br)c2)sc(N)c1C#N	IL1B secr inh -96.3, DT40 TDP1 CPT inconclusive, RORgamma inh inconclusive, TDP1 cell noCPT inconclusive
CCNc1ncc2nc(-c3cn(C)c4ccccc34)c(=O)n(Cc3cccs3)c2n1	none (no result: IL1B secr inh, LDHA inh)
CCOC(=O)c1c(C)[nH]c(C(=O)CSc2ccc(Cl)cc2)c1C	TDP1 cell noCPT inconclusive, VP16 counter inconclusive
CC(C)(C)OC(=O)N(Cc1ccccc1)Cc1ccccc1OCc1cccc(NC(=O)c2ccccc2)c1	DT40 TDP1 CPT 16µM, TDP1 cell noCPT 16µM (no result: RORgamma inh, VP16 counter)
C[C@@H]1CCCCO[C@@H](CN(C)C(=O)C2CCCCC2)[C@@H](C)CN([C@H](C)CO)C(=O)c2cc(NC(=O)NC3CCCCC3)ccc2O1	DT40 TDP1 CPT 23.1µM, TDP1 cell noCPT inconclusive (no result: RORgamma inh, VP16 counter)
Cc1ccc(C(=O)N(CCc2ccccc2)Cc2ccccc2)cc1S(=O)(=O)N1CCCCC1	DT40 TDP1 CPT inconclusive, TDP1 cell noCPT 18µM (no result: RORgamma inh, VP16 counter)
C=C1C(=O)CC2=C1[C@](Cc1ccc(F)cc1)(C(=O)OC)N(C(=O)c1ccccc1)C2	DT40 TDP1 CPT 18µM, TDP1 cell noCPT 21µM (no result: RORgamma inh, VP16 counter)
CC(O)(c1ccccc1)c1nc(-c2cccc(F)c2)cs1 (stereo not given)	DT40 TDP1 CPT 21µM (no result: RORgamma inh, VP16 counter)
CCN(c1ccccc1)c1ncnc2c1cnn2-c1ccc(OC)cc1	DT40 TDP1 CPT 8.2µM, TDP1 cell noCPT 5.17µM (no result: IL1B secr inh, RORgamma inh, VP16 counter)
Cc1ccc(NC(=O)CN(C)C(=O)c2ccc(OCc3c(C)noc3C)cc2)cc1	none (no result: RORgamma inh, VP16 counter)
CCN(C[C@H]1N[C@@](Cc2ccccc2)(C(=O)OC)[C@H]2C(=O)N(Cc3ccccc3)C(=O)[C@@H]12)C(=O)Nc1ccc(Cl)cc1	DT40 TDP1 CPT inconclusive, TDP1 cell noCPT 18µM (no result: RORgamma inh, VP16 counter)
COc1ccccc1NC(=O)CN1CCN(CC(=O)Nc2ccc(C)c(F)c2)CC1	DT40 TDP1 CPT 16µM, TDP1 cell noCPT 16µM
c1ccc2c(c1)CC/C2=N/Nc1nc2ccccc2[nH]1	IL1B secr inh -108, DT40 TDP1 CPT inconclusive, RORgamma inh 1.1µM, TDP1 cell noCPT 18µM, VP16 counter 5.6µM
C=CC[C@H](CC(=O)N[C@H](CO)Cc1ccccc1)C(=O)N[C@@H](COC(=O)[C@@H](CC=C)CC(=O)OC(C)(C)C)Cc1c[nH]c2ccccc12	DT40 TDP1 CPT inconclusive, TDP1 cell noCPT inconclusive (no result: RORgamma inh, VP16 counter)
Cc1cccc(Nc2n[nH]c(C)c2[N+](=O)[O-])c1	VP16 counter inconclusive
CCOC(=O)CC(=O)CSc1nc2c(cc1C#N)CCCCC2	none
CCN(CC)c1ccc(NC(=O)C2CCCN(S(=O)(=O)c3ccc4c(c3)oc(=O)n4C)C2)c(C)c1 (stereo not given)	DT40 TDP1 CPT 20.6µM, TDP1 cell noCPT 10.3µM (no result: IL1B secr inh, RORgamma inh, VP16 counter)
Cc1ccc(NC(=S)N2CCC(c3ccc(C)cc3)C2)cc1 (stereo not given)	DT40 TDP1 CPT inconclusive, RORgamma inh 10µM, TDP1 cell noCPT inconclusive, VP16 counter 20µM

Screening results as filed in PubChem BioAssay.
